Test results published in PubChem BioAssay (NCI).
Compounds without any hit were thinned out: in the full panel of roughly 83,000, 20% have a hit.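 96-well plates, one dose, 48 hours. Percent growth reported; active if below 10.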 Unmarked numbers belong to inactive results. Active and inactive are the calls of the source.

Legend:
Experiment in all cases: NCI-60 one-dose screen, 48 h (100 = growth as untreated, 0 = no growth, -100 = all killed)
[1] = test system: 786-0 renal; conditions: 10 µM unless noted
[2] = test system: DU-145 prostate; conditions: 10 µM unless noted
[3] = test system: MDA-MB-231 breast; conditions: 10 µM unless noted
[4] = test system: SF-268 CNS; conditions: 10 µM unless noted
[5] = test system: SF-539 CNS; conditions: 10 µM unless noted
[6] = test system: UACC-257 melanoma; conditions: 10 µM unless noted
[7] = test system: HCT-15 colon; conditions: 10 µM
[8] = test system: SNB-19 CNS; conditions: 10 µM unless noted
[9] = test system: PC-3 prostate; conditions: 10 µM unless noted
[10] = test system: UACC-62 melanoma; conditions: 10 µM unless noted
[11] = test system: LOX IMVI melanoma; conditions: 10 µM unless noted
[12] = test system: SK-MEL-28 melanoma; conditions: 10 µM unless noted
[13] = test system: SN12C renal; conditions: 10 µM unless noted
[14] = test system: MOLT-4 leukemia; conditions: 10 µM
[15] = test system: OVCAR-8 ovarian; conditions: 10 µM unless noted
[16] = test system: OVCAR-3 ovarian; conditions: 10 µM unless noted
[17] = test system: MDA-MB-435 melanoma; conditions: 10 µM unless noted
[18] = test system: SW-620 colon; conditions: 10 µM unless noted
[19] = test system: MCF7 breast; conditions: 10 µM unless noted
[20] = test system: KM12 colon; conditions: 10 µM unless noted

Compound: CC12CCC3C(CC=C4CC(O)CCC43C)C1C/C(=C\N1CCOCC1)C2=O (stereo not given)
- growth [1]: 104%
- growth [2]: 110%
- growth [3]: 106%
- growth [4]: 109%
- growth [5]: 108%
- growth [6]: 101%
- growth [7]: 99.9%
- growth [8]: 110%
- growth [9]: 96.4%
- growth [10]: 104%
- growth [11]: 105%
- growth [12]: 106%
- growth [13]: 102%
- growth [14]: 106%
- growth [15]: 100%
- growth [16]: 116%
- growth [17]: 107%
- growth [18]: 105%
- growth [19]: 92.2%
- growth [20]: 108%

Compound: CNC(=O)Oc1cccc(OC)c1
- growth [1]: 107%
- growth [2]: 115%
- growth [3]: 93.3%
- growth [4]: 118%
- growth [5]: 111%
- growth [6]: 112%
- growth [7]: 112%
- growth [8]: 103%
- growth [9]: 109%
- growth [10]: 100%
- growth [11]: 100%
- growth [12]: 111%
- growth [13]: 93.3%
- growth [15]: 108%
- growth [16]: 121%
- growth [17]: 95.5%
- growth [18]: 111%
- growth [19]: 101%
- growth [20]: 112%

Compound: Cc1ccc2oc(=O)c3c(c2c1)OC(N)=C(C#N)C3c1ccco1 (stereo not given)
- growth [1]: 102%
- growth [2]: 103%
- growth [3]: 103%
- growth [4]: 101%
- growth [5]: 101%
- growth [6]: 96.6%
- growth [7]: 103%
- growth [8]: 96.9%
- growth [9]: 95.9%
- growth [10]: 95.9%
- growth [11]: 96.8%
- growth [12]: 113%
- growth [13]: 101%
- growth [14]: 107%
- growth [15]: 101%
- growth [16]: 104%
- growth [17]: 105%
- growth [18]: 101%
- growth [19]: 93.8%
- growth [20]: 98.9%

Compound: C1CN1c1nc(N2CC2)nc(N2CC2)n1
- growth [1]: 9.79% (active)
- growth [2]: -1.22% (active)
- growth [3]: 87.8%
- growth [4]: 30.4%
- growth [5]: -7.16% (active)
- growth [6]: 43.7%
- growth [7]: 23.8%
- growth [8]: 35.9%
- growth [9]: 45.2%
- growth [10]: 41.1%
- growth [11]: 17%
- growth [13]: 51.7%
- growth [14]: 10.5%
- growth [16]: 65.8%
- growth [17]: 63.9%
- growth [18]: 51.8%
- growth [19]: 20.9%
- growth [20]: 61.8%

Compound: CNC(C)Cc1ccccc1 (stereo not given) (tested in a mixture with another compound)
- growth [1]: 102%
- growth [2]: 108%
- growth [3]: 120%
- growth [4]: 108%
- growth [5]: 99.7%
- growth [6]: 109%
- growth [7]: 101%
- growth [8]: 105%
- growth [9]: 92.8%
- growth [10]: 107%
- growth [11]: 98.7%
- growth [12]: 105%
- growth [13]: 104%
- growth [14]: 90.6%
- growth [15]: 113%
- growth [16]: 104%
- growth [17]: 104%
- growth [18]: 102%
- growth [19]: 97.3%
- growth [20]: 99.8%

Compound: O=C(CCF)c1ccc(O)cc1
- growth [1]: 103%
- growth [2]: 105%
- growth [3]: 113%
- growth [5]: 103%
- growth [6]: 98.2%
- growth [7]: 102%
- growth [8]: 96.2%
- growth [9]: 98%
- growth [10]: 106%
- growth [11]: 95%
- growth [12]: 113%
- growth [13]: 100%
- growth [14]: 100%
- growth [15]: 99.2%
- growth [16]: 109%
- growth [17]: 104%
- growth [19]: 101%
- growth [20]: 106%

Compound: O=C(O)C1[O][Sb][O]C1C(=O)O (stereo not given)
- growth [1]: 102%
- growth [2]: 91.4%
- growth [3]: 128%
- growth [4]: 93%
- growth [5]: 98.2%
- growth [6]: 98.2%
- growth [7]: 88.5%
- growth [8]: 110%
- growth [9]: 102%
- growth [10]: 110%
- growth [11]: -57.9% (active)
- growth [12]: 94%
- growth [13]: 104%
- growth [14]: 94.6%
- growth [15]: 101%
- growth [16]: 95.4%
- growth [17]: 105%
- growth [18]: 117%
- growth [19]: 92%
- growth [20]: 99.5%

Compound: C[C@]12CC[C@H]3[C@@H](C[C@@H]4N=C(c5ccc(O)cc5)S[C@@]45C[C@H](O)CC[C@]35C)[C@@H]1CC[C@@H]2O
- growth [1]: 8.35% (active)
- growth [2]: 63.8%
- growth [3]: 56.2%
- growth [4]: 48.6%
- growth [5]: 8.02% (active)
- growth [6]: 66.2%
- growth [7]: 29.5%
- growth [8]: 71%
- growth [9]: 49.5%
- growth [10]: 28.7%
- growth [11]: 25.4%
- growth [12]: 53.3%
- growth [13]: 96.7%
- growth [14]: -23.2% (active)
- growth [15]: 74.2%
- growth [16]: 38.6%
- growth [17]: 92%
- growth [18]: 71.7%
- growth [19]: 42.6%
- growth [20]: 60.8%
